Assay outcomes: PubChem, National Center for Advancing Translational Sciences (NCATS)
This is a sample that favours compounds with a hit; in the whole collection about 2.8% have one here.
KDM5B inh: Primary screen for KDM5B Histone Demethylases FDH-coupled qHTS; Lysine-specific demethylase 5B (Homo sapiens), Q9UGL1; KDM5B demethylase, FDH-coupled NADH fluorescence (FDH is formaldehyde dehydrogenase); Potency, µM (top dose mostly 57.7 µM), usual class: inhibitors; hit rate 2.6% among 220,000; AID 1347165, 2019; note: potency is the fitted concentration of half-maximal effect; 0% is about no effect; nearly all actives have a fitted effect of over 70% in size
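qHTS format, multiple compound concentrations. Buffer 50 mM HEPES pH 7.5/0.01% Tween-20; 200 nM KDM5BΔAP final; 10 min compound preincubation; substrate-mix levels 12.5 µM peptide, 25 µM α-KG, 0.25 mM NAD⁺; 30 min RT; ΔRFU.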
SNCA expr inh: Primary qHTS assay for inhibitors of alpha-synuclein gene (SNCA) expression; AID 1671194, 2021; HEK-293 SNCA-luciferase knock-in, luminescence, 24 h; hit rate 0.17% among 140,000; Potency, µM (doses to about 57.2 µM), inactives show at the highest dose activity change, negative = inhibition, actives largely listed as inhibitors;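 note: potency is the fitted concentration of half-maximal effect; plate controls were DMSO cells for no effect and cell-free wells for full effect; nearly all actives have a fitted effect of over 45% in size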
IP6K1 inhibitor: Primary qHTS assay for small molecule inhibitors of Inositol hexaphosphate kinase 1 (IP6K1); Inositol hexakisphosphate kinase 1 (Homo sapiens), Q92551; IP6K1 kinase, ADP-Glo luminescence, 2 h; stronger effect = lower value; activity change, % (series mostly up to about 58 µM); hit rate 0.81% among 140,000; in the data active = activity change below about -25%; note: % is set by controls: 0 for no effect and ±100 for the full control effect
Target sequence (Q92551 whole entry, looked up): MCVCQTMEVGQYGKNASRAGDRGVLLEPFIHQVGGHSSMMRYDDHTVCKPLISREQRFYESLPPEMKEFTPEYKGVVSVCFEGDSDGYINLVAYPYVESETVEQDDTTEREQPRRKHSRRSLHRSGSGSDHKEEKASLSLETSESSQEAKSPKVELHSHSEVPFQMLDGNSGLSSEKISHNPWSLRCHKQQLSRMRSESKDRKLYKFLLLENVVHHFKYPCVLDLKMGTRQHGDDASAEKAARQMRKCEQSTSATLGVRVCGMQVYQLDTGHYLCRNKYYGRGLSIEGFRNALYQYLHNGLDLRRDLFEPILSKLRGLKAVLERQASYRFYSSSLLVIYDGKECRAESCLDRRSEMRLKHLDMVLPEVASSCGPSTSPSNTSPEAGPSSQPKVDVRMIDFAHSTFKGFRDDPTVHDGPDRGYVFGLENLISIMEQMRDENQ
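ADP-Glo luminescence measures ADP made by human IP6K1 during a 2 h RT reaction with ATP/IP6 (mix at 1.3 mM/130 uM); top library doses 57.5 and 19.1 uM final.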
HEK293 viab: GF-AFC viability counterscreen for inhibitors of alpha-synuclein gene (SNCA) expression; hit rate 0.12% among 150,000; HEK-293-SNCA-luc viability, GF-AFC fluorescence, 24 h; Potency, µM (titrated, usually from 57.1 µM), inactives show at the highest dose activity change, negative = cytotoxicity, usual class: cytotoxic; AID 1671193, 2021;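 note: potency is the fitted concentration of half-maximal effect; 0% = DMSO-treated cells and -100% = medium-only wells without cells; nearly all actives have a fitted effect of over 30% in size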
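Cytotoxicity counterscreen: after 24 h compound treatment of genome-edited SNCA-luciferase HEK-293 cells, live-cell protease substrate GF-AFC read by fluorescence after 30 min; activity scaled between DMSO (0%) and medium-only (-100%), curves Hill-fitted.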
* marks the source's active call; other numbers are inactive results; i = inactive; ? = inconclusive; . = not tested or not shown; [ ] = another dose, or the depositor's remark. Unless noted, calls come from the whole dose curve; as a rule, active = well fitted curve in the direction sought with a large enough effect; inconclusive = small, poorly fitted or top-dose-only effect, or another doubt; inactive = no such curve, though single readings can be large; an effect the other way counts as inactive or inconclusive.

SMILES | KDM5B inh | SNCA expr inh | IP6K1 inhibitor | HEK293 viab
Cc1cccc(CNC(=O)c2ccc(Cn3c(SCc4cccc(F)c4)nc4cccnc43)cc2)c1 | ? | -7% | -53* | -11%
COc1ccccc1-c1nc(C(=O)N2CCOCC2)n2ccccc12 | 89µM* | 2% | -11 | 1%
COc1ccccc1C(=O)Nc1cc(-c2ccncc2)nn1C | . | 53%[87.6 µM] | 4 | -6%[87.6 µM]
O=C(NCc1nnc2cc(-c3nc(C4CC4)no3)ccn12)c1c(F)cccc1F | 25µM* | -14% | 13 | -2%
O=C(Cn1ccn2nc(-c3ccc(F)cc3)c(CO)c2c1=O)Nc1cccc(C(F)(F)F)c1 | 22µM* | 6% | 2 | 8%
Cc1cc(C)cc(C(=O)NCCn2ccn3nc(-c4ccc(C)cc4C)cc3c2=O)c1 | 22µM* | 102% | -1 | -1%
COCCCNC(=O)c1ccc(Cn2ccn3nc4c(c3c2=O)CCCC4)cc1 | i | 9% | -3 | -10%
CN1C[C@@H]2CC[C@H](CC1=O)N2C(=O)c1cnn2cc(CCO)cnc12 | 32µM* | -13% | -2 | -4%
CCCCOC(=O)N1CCC2(CC1)[C@@H](C(=O)OCC)[C@@H](O)C(=O)N2Cc1ccccc1 | . | . | -1 | .
CCOc1ccc2c(=O)c(Oc3cc(C)ccc3C)coc2c1 | i | . | . | .
COCCNC(=O)c1ccc2c(c1)N(C)C(CC(=O)NCc1ccoc1)CO2 (centres undefined) | 28µM* | 20% | -5 | 4%
O=C(O)CCC(=O)N[C@H]1CCN2C(=O)c3cc(-c4ccc(Cl)cc4)ccc3NC(=O)[C@H]12 | 32µM* | -22%[87.6 µM] | -12 | 2%[87.6 µM]
CN(c1cc(=O)c2ccnc(-c3ccc(F)c(Cl)c3)c2o1)C1CCOCC1 | 35µM* | -12%[87.6 µM] | -1 | -1%[87.6 µM]
CN(CC(=O)NCc1ccco1)C(=O)CSc1nc2ccccc2o1 | i | . | . | .
CC(=O)Nc1ccc(CN2CCN(c3cc(Cl)ncn3)C(=O)C2)cc1 | i | -3% | 28 | 2%
c1ccc2c(CCNc3ccc(Nc4ccncc4)cc3)c[nH]c2c1 | . | ? | 23 | -12%
CN(C)c1ccc(-c2nnnn2[C@H]2CO[C@H]3[C@@H]2OC[C@H]3OC(=O)Nc2ccc(Oc3ccccc3)cc2)cc1 | 13µM* | -18% | 10 | -6%
CCOC(=O)[C@H]1C[C@]2(CCCCNC2=O)N(C(=O)/C=C/c2ccccc2)[C@H]1c1ccco1 | . | . | 7 | .
COc1cccc(-c2ccnc3nc(CCc4ccccc4)nn23)c1 | 20µM* | 10% | 6 | 4%
COCCNC(=O)c1ccc2c(c1)N(C)C(CC(=O)Nc1cccnc1)CO2 (centres undefined) | ? | 3% | -4 | -1%
CCC(c1cccs1)N1C(=O)[C@H]2CN(CCC(C)C)C[C@H]2C1=O (some centres undefined) | i | 3.5µM* | 1 | ?
O=C(NCc1nnc2cc(-c3nc(C4CC4)no3)ccn12)c1nccc2ccccc12 | 28µM* | -13% | 6 | 5%
Cc1cccc2ncc(C(=O)N3CCC4(CCNC(=O)CC4)CC3)c(=O)n12 | 22µM* | ? | 14 | 7%
Cc1nn(-c2ccccc2)c2c1C(C(C)C)N(C1CCN(C(=O)Nc3ccc(Cl)cc3)CC1)C2=O (centres undefined) | . | . | 16 | .
Cc1nccc(N2CCC(COc3cnc4c(ccn4CC(N)=O)c3)CC2)n1 | ? | -4%[87.6 µM] | -13 | 3%[87.6 µM]
SMILES | KDM5B inh | SNCA expr inh | IP6K1 inhibitor | HEK293 viab
CNC(=O)c1cc(C2CC2)nc2onc(C3CCN(C(=O)c4cccc(C(F)(F)F)c4)CC3)c12 | . | . | -13 | .
O=C(C1CCCN1C(=O)Nc1ccc(Cl)cc1)N1CCC(N2Cc3cccn3C2=O)CC1 (centres undefined) | . | -10% | 6 | -16%
CC(C)NC(=O)c1cc(-c2ccc(S(C)(=O)=O)cc2)nc2c1cnn2C | 79µM* | 19% | 4 | 2%
COc1cccc(NC(=O)Nc2cccc(-c3ccc(N4CCOCC4)nn3)c2)c1 | i | -55% | -21 | ?
N#Cc1cc2c(=O)n(CCCCN3CCCC3)ccc2[nH]c1=O | 28µM* | 5% | 24 | 2%
Cc1ccc(-n2c(C3CCN(C(=O)Cc4ccc(Cl)cc4)CC3)n[nH]c2=O)cc1 | i | -15% | 3 | -5%
O=C(NCC1Cn2cccc2C(=O)N1Cc1ccccc1)c1ccsc1 (centres undefined) | i | 2% | -4 | 8%
Cc1nn(-c2ccc(C(C)C)cc2)c(C)c1[C@@H]1C=C[C@@H](NC(=O)NCc2ccccc2)C1 | i | ? | -4 | ?
Cn1ncc2c(C(=O)N3CCC(C#N)CC3)cc(-c3ccccc3F)nc21 | . | . | -5 | .
O=C(C1CCCCC1)N1CC[C@](O)(c2ccccc2)[C@H](N2CCCC2)C1 | 8.9µM* | 15% | 22 | -27%
CCc1noc(-c2cccn3c(CNC(=O)c4cccc(OC)c4)nnc23)n1 | 22µM* | ? | 0 | -1%
CC(=O)Nc1cc(C(=O)NCc2ccccc2C)c2ccc(C)nc2c1 | 25µM* | -12% | 27 | -13%
CC(=O)NC1(C)CCN(Cc2cccc(-c3ccc(N4CCOCC4)cc3)c2)C1 (centres undefined) | 32µM* | -6%[87.6 µM] | 0 | 4%[87.6 µM]
COc1ccccc1-c1[nH]nc2ncc(-c3ccccc3F)nc12 | 35µM* | -16%[87.6 µM] | 32 | 29%[87.6 µM]
O=C(NC1CCCc2c1[nH]c1ccccc21)c1ccccc1 (centres undefined) | ? | 28% | -4 | 7%
CN(C)C(=O)C1CCCN(Cc2cccc(-c3cccs3)c2)C1 (centres undefined) | . | 72%[87.6 µM] | -11 | 2%[87.6 µM]
O=C1CO[C@H]2CCN(Cc3ccncc3Cl)CC[C@@H]2N1c1ccccc1 | ? | -15%[87.6 µM] | -7 | -4%[87.6 µM]
CN1CC(=O)N(C2CCCNC2)Cc2c(NCCOc3ccccc3)ncnc21 (centres undefined) | 45µM* | -3% | -5 | 9%
C[C@@]1(O)CCN(C(=O)CCc2ccc(-c3cccs3)o2)C[C@@H]1O | 13µM* | -1% | 0 | -10%
O=[S+]([O-])(c1ccc(Cl)cc1)c1nnn2c1nc(NC1CC1)c1ccccc12 | i | 6% | 11 | -1%
COCCN(Cc1nccs1)C(=O)c1cnc(-c2ccccn2)[nH]c1=O | 11µM* | ? | 21 | -16%
CC(C)c1noc(-c2cccn3c(CNC(=O)Cc4ccccc4Cl)nnc23)n1 | 25µM* | 4% | 6 | 7%
CC(C)NC(=O)c1cc(-c2cccc(F)c2)nc2c1cnn2C | . | . | 11 | .
BrCCC1CCCCN1 (centres undefined) | i | . | . | .
CC(C)(C)C(=O)N[C@H]1CO[C@H]2[C@@H]1OC[C@@H]2Nc1nccc(-c2cccc(C#N)c2)n1 | ? | 6%[87.6 µM] | -8 | -1%[87.6 µM]
O=C1CC2(CCN(S(=O)(=O)c3cccs3)CC2)Oc2ccccc21 | 18µM* | ? | 3 | -7%
CC(=O)Nc1cc(C(=O)NC2CCCCC2)c2ccc(C)nc2c1 | 22µM* | -18% | 9 | 3%
COc1ccccc1-c1nc(-c2nnn3c2COC(c2ccc(Cl)cc2)C3)no1 (centres undefined) | 14µM* | -19% | -13 | -6%
CCOC(=O)[C@@H]1CN(C(=O)C2CCCCC2)[C@H]2c3ccc(OC)cc3O[C@@H]12 | . | . | 22 | .
